High-throughput results as filed in PubChem.
Rows were chosen to be rich in hits. Some 12% of all compounds tested hit in one or more screens of this group.
L3MBTL1 inh = qHTS Assay for the Inhibitors of L3MBTL1. Lethal(3)malignant brain tumor-like protein 1 (Homo sapiens), Q9Y468. AlphaScreen L3MBTL1–H3K9me1 peptide binding. Potency, µM (doses to about 57.1 µM), for inactives: top-dose activity, negative = inhibition, usual class: inhibitors. 0.66% of 230,000 active. AID 485360, 2010; further: on the % scale 0 is the no-effect control and ±100 the full control effect; nearly all actives have a fitted effect of over 60% in size
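Read-out is AlphaScreen signal from streptavidin donor and nickel chelate acceptor beads (10 ug/mL final each) bridging L3MBTL1 (50 nM) and biotinylated K9-monomethylated H3(1-15) peptide (75 nM), after 30 min compound exposure at room temperature.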
Sfp PPTase inh = qHTS Assay for Inhibitors of Bacillus subtilis Sfp phosphopantetheinyl transferase (PPTase); 4'-phosphopantetheinyl transferase ffp (Bacillus subtilis), Q9F4F7; Biochemical Sfp PPTase activity, qHTS; Potency, µM, for inactives: largest response in the series, negative = inhibition, actives largely listed as inhibitors; 3.5% of 310,000 active; AID 1490, 2009;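 further: the enzyme is Sfp with the accession as filed and its product quenches rhodamine fluorescence; 0% = enzyme reaction without inhibitor and -100% = no enzyme wells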
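After 15 min at room temperature with compound, 15 nM Sfp received 5 uM rhodamine-CoA plus 12.5 uM BHQ-2-ybbR (50 mM Hepes pH 7.6, 10 mM MgCl2). Rate came from the fluorescence difference over 30 min, ex 525/em 598 nm.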
BAZ2B inh = qHTS Assay for Inhibitors of BAZ2B; Bromodomain adjacent to zinc finger domain protein 2B (Homo sapiens), Q9UIF8; AlphaScreen BAZ2B-H3K14Ac peptide displacement; Potency, µM (titrated, usually from 114 µM), without a hit: at the top dose activity change, negative = inhibition, actives largely listed as inhibitors; 4.4% of 360,000 active; further: on the % scale 0 is the no-effect control and ±100 the full control effect; nearly all actives have a fitted effect of over 60% in size
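BAZ2B 50 nM plus b-H3(5-23)K14Ac 50 nM, PBS pH 7.4/0.01% Tween-20, 30 min RT; compound added (max 110 uM), 30 min RT; streptavidin donor/Ni-chelate acceptor beads 10 ug/mL final, 20 min dark; AlphaScreen read.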
JMJD2A Tudor = qHTS Assay for Inhibitors of JMJD2A-Tudor Domain. Lysine-specific demethylase 4A (Homo sapiens), O75164. AlphaScreen JMJD2A-Tudor / H3K4me3 peptide binding. Potency, µM (top dose mostly 114 µM), for inactives: at the highest dose activity change, negative = inhibition, hits mostly inhibitors. 4.4% of 390,000 active; further: on the % scale 0 is the no-effect control and ±100 the full control effect; nearly all actives have a fitted effect of over 50% in size
HP1b binding inh = HTS for Inhibitors of HP1-beta Chromodomain Interactions with Methylated Histone Tails; Potency, µM (series often up to 114 µM), without a hit: top-dose activity change, negative = inhibition, hits mostly inhibitors; Chromobox protein homolog 1 (Homo sapiens), P83916; 0.56% of 390,000 active; AlphaScreen HP1-beta / biotin-H3K9me3 peptide binding; further: nearly all actives have a fitted effect of over 70% in size
Target sequence (P83916 whole entry, looked up): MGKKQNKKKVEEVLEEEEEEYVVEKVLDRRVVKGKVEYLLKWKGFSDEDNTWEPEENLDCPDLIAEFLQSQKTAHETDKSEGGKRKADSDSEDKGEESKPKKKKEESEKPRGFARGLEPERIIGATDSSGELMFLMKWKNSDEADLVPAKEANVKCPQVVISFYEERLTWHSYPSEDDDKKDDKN
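AlphaScreen: HP1-beta (50 nM) preformed 30 min with biotin-H3(1-18)K9me3 peptide (50 nM) in PBS pH 7.4, 0.01% Tween-20. Compound added for 30 min at RT, then streptavidin donor/nickel chelate acceptor beads (10 ug/mL) for 30 min.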
G9a block = qHTS Assay for Inhibitors of Histone Lysine Methyltransferase G9a; Histone-lysine N-methyltransferase EHMT2 (Homo sapiens), Q96KQ7; G9a H3K9 monomethylation, AlphaScreen, 2 h; Potency, µM (titrated, usually from 102 µM), for the others: at the top dose activity, negative = inhibition, most hits filed as inhibitors; 8.8% of 350,000 active; AID 504332, 2011; further: on the % scale 0 is the no-effect control and ±100 the full control effect; nearly all actives have a fitted effect of over 75% in size
Target sequence (Q96KQ7 913-1193 limits assumed): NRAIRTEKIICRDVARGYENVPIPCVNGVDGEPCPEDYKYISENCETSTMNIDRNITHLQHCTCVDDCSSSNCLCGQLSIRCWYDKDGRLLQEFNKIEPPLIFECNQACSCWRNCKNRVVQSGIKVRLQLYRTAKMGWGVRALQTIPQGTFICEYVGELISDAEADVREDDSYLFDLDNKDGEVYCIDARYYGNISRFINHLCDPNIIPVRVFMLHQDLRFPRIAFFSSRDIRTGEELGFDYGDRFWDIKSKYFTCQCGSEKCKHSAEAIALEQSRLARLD
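AlphaScreen read-out: biotin-H3K9 peptide (500 nM) methylation by 20 nM enzyme with 20 uM SAM, 2 h at room temperature after 15 min compound preincubation; anti-monomethyl H3K9 antibody plus donor/acceptor beads, 10 min dark.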
* marks the source's active call; other numbers are inactive results; ? = inconclusive; / = no result shown; ! = a repeat was not active; [ ] = another dose, or the depositor's remark. The call rests on the fitted dose curve; in most records, active means well fitted curve in the direction sought with a large enough effect; inconclusive means small, poorly fitted or top-dose-only effect, or another doubt; inactive means no such curve, though single readings can be large; an effect the other way counts as inactive or inconclusive. Potency means the concentration at half of the fitted maximal effect.

SMILES	L3MBTL1 inh	Sfp PPTase inh	BAZ2B inh	JMJD2A Tudor	HP1b binding inh	G9a block
Cc1cccc(NC(=O)c2cc(-c3ccc4c(c3)OCCO4)on2)c1	/	/	26%	-7%	100%	42%[59 µM]
COCCn1c(=O)c(C)nc2cnc(Oc3ccccc3)nc21	/	6%	/	/	/	-4%[0.501 µM]
N[C@@H](Cc1ccc(F)cc1)C(=O)O	/	/	/	-26%	89%	10µM*!
COC(=O)c1ccc(S(=O)(=O)N2CCc3ccccc32)cc1	12%	4%	?	5%	70%	47%
Clc1ccc(CN2CCN(c3ncccn3)CC2)cc1	4%	17%	?	13µM*	12%	/
CN(c1ccc(C(=O)N2CCOCC2)cc1[N+](=O)[O-])C1CCCCC1	-9%	-5%	50µM*	-32%	-8%	?
COc1ccccc1CN1CCCC2(CCN(C(=O)c3cccn3C)CC2)C1	/	-5%	/	/	/	7%[12.7 µM]
CCOc1cccc(OCCCCN2CCCCC2)c1	-4%	?	?	?	?	8.9µM*
O=c1c2ccccc2sn1-c1ccc(F)cc1	-11%	/	4.5µM*	13µM*	7%	2%[0.501 µM]
Cc1ccccc1OCCn1c(=S)[nH]c2ccccc21	-6%	-17%	-31%	-31%	29%	40µM*
Cc1ccc(-n2c(C)cc(/C=N/NC(=O)CC3(C)OCCO3)c2C)c(C)c1	-1%	0%	?	-35%	18%	?
COc1ccccc1/C=C(/C(=O)OCC(=O)N(C)Cc1ccccc1)c1ccccc1	-15%	0%	-22%	-14%	22%	-28%[59 µM]
O=C(Nc1cccc([N+](=O)[O-])c1)c1cc(S(=O)(=O)N2CCOCC2)cs1	/	6%	-25%	-18%	7%	3%
COc1ccc(NC(=O)Nn2cnnc2)cc1OC	/	6%	3%	-12%	10%	/
CCOC(=O)C1CCN(C/C=C/c2ccccc2[N+](=O)[O-])CC1	2%	-16%	?	2.2µM*	-16%	/
COc1ccc(NC(=O)CSc2nc3ccc(OC)cc3[nH]2)cc1	/	-2%	-12%	-8%	32%	9%[12.7 µM]
CCOc1ccc(S(=O)(=O)NNS(=O)(=O)c2ccc(C)cc2C)cc1	/	79µM*	-24%	-18%	43%	3.5µM*
COc1ccc(/C=C/C(=O)OC(C)CN2CCOCC2)cc1 (stereo not given)	4%	0%	4%	-24%	9%	/
Cc1cc(NC(=O)Cn2nc(-c3ccccc3F)ccc2=O)ccc1-n1cnnn1	-3%	-3%	-27%	-17%	11%	56µM*
CN(C(=O)c1ccccn1)c1nnc(-c2cnccn2)s1	-2%	-9%	79µM*	-4%	3%	45µM*
COc1ccc(C(C)NC(=S)NC2CCCC2)cc1OC (stereo not given)	6%	-8%	-6%	-14%	2%	18µM*
COc1cccc2oc3cc(C#Cc4ccccn4)ccc3c(=O)c12	-8%	40µM*	40µM*	22µM*	68%	/
Cc1noc(C(F)(F)F)c1C(=O)NNC(=O)c1cccc(C(F)(F)F)c1	/	3%	-1%	-9%	36%	/
COc1ccc(C(=O)NC2(C(F)(F)F)C(=O)N(Cc3ccco3)C3=C2C(=O)CC(C)(C)C3)cc1OC (stereo not given)	-3%	23%	6%[57.1 µM]	2%[57.1 µM]	13%	9%
CS(=O)(=O)N(CC(=O)N1CCOCC1)c1cccc(F)c1	45%	12%	37%	-9%	30%	/
c1cc2c3c(cccc3c1)NC1(CCCCC1)N2	/	-12%	-32%	-30%	-7%	1.1µM*
Oc1ccccc1N1CCN(C(=S)NCCc2ccccc2)CC1	-10%	45µM*	-22%	-31%	?	?
